Hits are enriched below; roughly 2.4% of the tested compounds scored in any of these assays.
D2 antag – antagonizes the human D2 dopamine receptor; HEK293 TREx D2 cells, calcium flux, dopamine EC80; inhibition, % at 10 µM; 2% of 340,000 active; in the data active = inhibition above about 30%; inactive = below that, where a call was filed
Target sequence (P14416 whole entry, looked up): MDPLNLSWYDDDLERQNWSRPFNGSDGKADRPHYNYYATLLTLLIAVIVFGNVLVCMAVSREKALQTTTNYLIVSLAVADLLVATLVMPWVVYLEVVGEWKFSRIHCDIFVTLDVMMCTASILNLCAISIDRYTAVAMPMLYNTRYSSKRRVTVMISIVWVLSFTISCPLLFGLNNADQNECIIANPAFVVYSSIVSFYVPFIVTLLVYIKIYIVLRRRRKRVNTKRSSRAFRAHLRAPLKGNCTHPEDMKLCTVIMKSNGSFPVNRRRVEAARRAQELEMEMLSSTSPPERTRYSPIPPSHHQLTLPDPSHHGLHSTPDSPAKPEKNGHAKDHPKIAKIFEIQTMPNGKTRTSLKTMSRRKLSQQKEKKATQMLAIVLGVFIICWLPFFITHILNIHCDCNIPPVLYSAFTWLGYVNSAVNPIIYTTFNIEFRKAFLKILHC
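Measurement of antagonist activity uses fluorescent calcium dye in inducible HEK293 T-REx D2 cells: 10 s baseline, compound addition with 180 s read, EC80 dopamine addition with a further 180 s read.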
D2 ag-1 – agonists of human D2 dopamine receptor. 0.53% of 340,000 active. activation, % at 2 µM. HEK293 T-REx D2 cells, calcium flux agonist mode. P14416;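 active = activation over 3 SD above normal in the single-dose calcium agonist read, cut at about 30% in these data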
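Calcium-flux readout, 1 cycle/sec over 180 s following compound pin transfer, in inducible HEK293 Trex D2 cells (force-coupled); dopamine controls included. Positive calcium responses during this window marked compounds as potential agonists.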
D2 PAM-1 – D2 dopamine receptor (human) potentiation; HEK293 T-REx D2, calcium flux, EC20 dopamine potentiation; potentiation, % at 10 µM; 0.34% of 340,000 active;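 active = potentiation over 3 SD above the plate norm, cut at about 30% in these data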
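Calcium flux readout, no-wash dye, 1 read/s. Inducible HEK293 Trex D2 line, overnight 30 C. Compound alone 180 s (agonist flags), then EC20 dopamine, another 180 s to score potentiation.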
D2 ag-2 – agonists of human D2 dopamine receptor (beta-arrestin); P14416; DiscoveRx PathHunter D2 beta-arrestin, luminescence, 90 min; 100% = 57 uM dopamine signal; activation, % (no concentration beside the values); 0.084% of 360,000 active; AID 624465; in the data active = activation above about 40%
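DiscoveRx PathHunter D2 beta-arrestin cells (2,100/well) attached overnight, then compound-stimulated 90 min at 37 C in HBSS/10 mM HEPES/0.1% Tween-20 buffer; beta-galactosidase complementation read by luminescence after 1 h at ambient temperature. Dopamine 57 uM final (EC100) as control.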
D2 PAM-2 – potentiates the human D2 dopamine receptor allosterically | P14416 | 0.23% of 360,000 active | DiscoveRx D2 beta-arrestin cells, luminescence, 90 min; 100% = 57 uM dopamine signal | potentiation, % (concentration not given with the values); in the data active = potentiation above about 50%
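D2 cells co-treated with compound plus 50 nM dopamine (EC20) for 90 min at 37 deg C to detect potentiation. Beta-arrestin recruitment was read as enzyme-fragment luminescence after 1 h at ambient temperature. Full response was set by 57 uM dopamine.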
Of the large screens only hits and unclear results are named; the others gave an inactive call.

NC(=O)[C@@H]1[C@@H]2C(=O)N(c3ccc(F)cc3)C(=O)[C@@H]2[C@H]2C=Cc3ccccc3N21	none
COc1ccc(N2CC(C(=O)N/N=C/c3ccccc3)CC2=O)cc1 (configuration not stated)	none
COCCN(C(=O)COc1ccccc1)c1nnc(-c2cccnc2)s1	none
O=C(Nc1cccc(C(F)(F)F)c1)c1ccc(Cn2cc(Br)cn2)o1	D2 antag 35.5
CCOC(=O)c1sc(NC(=O)c2ccc(Cl)s2)cc1C	none
CN(C)S(=O)(=O)c1ccc(C(=O)OCCc2ccccc2)cc1	D2 PAM-1 37
O=C(NCCN1CCN(c2ccccc2F)CC1)C1CCCN(S(=O)(=O)c2cnc[nH]2)C1 (configuration not stated)	D2 PAM-2 66.6
O=C(O)c1ccc(N/N=C/c2ccnc3ccccc23)cc1	D2 antag 40
c1cnc2c(-c3ccc4nccn4c3)cccc2c1	none (no result: D2 antag, D2 ag-1, D2 PAM-1)
CCCC(C(=O)O)N1C(=O)/C(=C2\C(=O)N(C)c3ccccc32)SC1=S (configuration not stated)	D2 PAM-2 61.2
COc1ccc(C2C=C(c3ccccc3)Nc3nc(NC(=O)/C=C/c4ccccc4OC)nn32)cc1 (configuration not stated)	none (no result: D2 antag, D2 ag-2, D2 PAM-2)
CCN(C(=O)Cn1c(=O)n(Cc2ccc3c(c2)OCO3)c(=O)c2ccc(C(=O)NC3CCCCC3)cc21)c1cccc(C)c1	none (no result: D2 antag, D2 ag-2, D2 PAM-2)
CCC(Oc1ccc(C)cc1)C(=O)Nc1ccc(S(=O)(=O)Nc2nccs2)cc1 (configuration not stated)	D2 PAM-1 41.8
C/C=C(\C)CN1CCc2cc(OC)c(OC)cc2C1	D2 PAM-1 31
CCc1cccc(NC(=O)C2CCN(S(=O)(=O)c3ccc4c(c3)CC(C)N4C(C)=O)CC2)c1 (configuration not stated)	D2 antag 70
O=C1CC(c2nnc(Cc3ccccc3Cl)o2)CN1c1ccccc1 (configuration not stated)	none (no result: D2 antag, D2 ag-1, D2 ag-2, D2 PAM-2)
CCOC(=O)c1c(NC(=O)Nc2cccc(Cl)c2)sc(C)c1C	none
COCc1cccc(-c2csc(C(O)c3ccccc3)n2)c1 (configuration not stated)	none (no result: D2 antag, D2 ag-1, D2 PAM-1)
CC(=O)c1c(C)n(-c2cccc(Cl)c2)c2ccc(OC(=O)c3ccccc3)cc12	none (no result: D2 antag, D2 ag-2, D2 PAM-2)
NS(=O)(=O)c1cccc(NC(=O)CSc2nnc(-c3ccncc3)n2C2CC2)c1	none (no result: D2 antag, D2 ag-1, D2 PAM-1)
O=C(CCN1CCCCC1)Nc1cccc(Cl)c1	D2 antag 56.8
O=C(O)c1nn2cc(CCO)cnc2c1Cl	D2 PAM-1 34
COc1ccc(N(C)C(=O)Cn2cc(S(=O)(=O)N3CCN(c4ccccc4F)CC3)c3ccccc3c2=O)c(OC)c1	none (no result: D2 antag, D2 ag-1, D2 ag-2, D2 PAM-2)
O=C1CN2C(=N1)N(Cc1ccccc1)c1ccccc12	D2 antag 70.7
CC1CCN(S(=O)(=O)c2cc(C(=O)NC3(C)CCS(=O)(=O)C3)ccc2Br)CC1 (configuration not stated)	D2 antag 31
O=C(Nc1cccc2nsnc12)c1ccc(-c2cccc(Cl)c2)o1	D2 PAM-2 51.4
COc1cccc(/C=N/Nc2ccc(S(=O)(=O)O)cc2)c1O	none (no result: D2 antag, D2 ag-1, D2 PAM-1)
Cc1ccc2c(c1Br)C(O)(CC(=O)c1ccc(F)cc1)C(=O)N2 (configuration not stated)	none (no result: D2 antag, D2 ag-2, D2 PAM-2)
NS(=O)(=O)c1ccc(NC(=O)Cc2cccs2)cc1	D2 antag 38.6
O=C(O)c1cccc(NC2=C(Cl)C(=O)c3ccccc3C2=O)c1	D2 ag-2 41 (no result: D2 antag, D2 ag-1)
O=[N+]([O-])c1ccc(N/N=C/c2ccccc2O)cc1	D2 antag 35.8
COc1cc(/C=C2/SC(=Nc3ccc(O)cc3)NC2=O)cc(OC)c1O	D2 ag-1 51
O=c1[nH]c(C2CCN(S(=O)(=O)c3ccccc3)CC2)nc2c1nnn2Cc1cccc(Cl)c1	D2 antag 32
S=c1[nH]nc(-c2ccccc2)n1/N=C/c1ccc(Cl)cc1	none
COc1ccc(S(=O)(=O)Nc2ccc(Oc3ncccn3)c(Cl)c2)cc1	none
O=C(OCC(=O)N1CCCC1=O)c1ccc(O)cc1O	none
COc1ccc(Br)cc1/C=N/NC(=O)C[n+]1ccccc1	D2 antag 40
Nc1cc(Cl)ccc1C(=O)OCC(=O)NC1CCCCCCC1	D2 antag 34.5
CCN1CCCC1CNC(=O)c1ccc(N2CCOCC2)c(NS(=O)(=O)c2ccc(OC)cc2)c1 (configuration not stated)	D2 antag 33
CCCCNc1c2c3c(cccc3n(C)c1=O)C(=O)c1ccccc1-2	D2 ag-1 93
CN(C)CCCNc1oc(-c2ccccc2Cl)nc1S(=O)(=O)c1ccc(F)cc1	D2 antag 34.1
COc1ccc(S(=O)(=O)NC2CC(=O)N(c3ccccc3)C2)cc1C (configuration not stated)	none
CN1CCN(C(=O)CSc2nc(-c3ccco3)cc(C(F)(F)F)n2)CC1	none
Cc1cc(SCc2ccc(Cl)c(Cl)c2)nc(=O)[nH]1	none
O=C(CSc1nc(O)c(C2CCCCC2)c(=O)[nH]1)N1CCOCC1	D2 antag 43
NC(=O)NC(=O)CN1C(=O)NC2(CCOc3ccccc32)C1=O (configuration not stated)	none
Cc1n[nH]c(=O)c2c1nnn2Cc1ccccc1Cl	D2 antag 57.7
COc1ccc2[nH]cc(CCNC(=O)c3cnn(-c4ccc(C)cc4)c3C3CCN(C(=O)OC(C)(C)C)CC3)c2c1	none (no result: D2 antag, D2 ag-2, D2 PAM-2)
CN1/C(=C\C=C(/C#N)C(=O)Nc2ccc(Cl)cc2)C(C)(C)c2ccccc21	D2 ag-1 40
CC1=C(C)/C(=N/OC(=O)c2cccc([N+](=O)[O-])c2)C=CC1=O	D2 antag 34, D2 ag-2 inconclusive
Cc1ccc(NC(=O)c2ccc(NC(=O)N3CCSc4ncccc43)cc2)cc1Cl	none (no result: D2 antag, D2 ag-2, D2 PAM-2)
CC1CCN(S(=O)(=O)c2ccc3c(c2)CCN3C(=O)CCC(=O)O)CC1	none
CCS(=O)(=O)c1ccc2oc(SCC(=O)NCCC3=CCCCC3)nc2c1	D2 antag 68
CCc1ccc(-c2nc(CS(=O)CC(=O)NCc3ccco3)c(C)o2)cc1 (configuration not stated)	D2 PAM-1 73.2
CCN(C(=O)c1c(-c2ccccc2Cl)noc1C)C1CCCCC1	D2 PAM-1 47
CC(OC(=O)/C=C/c1cccs1)C(=O)NC1CCCCC1C (configuration not stated)	none
O=C(CNS(=O)(=O)c1ccccc1)OCC(=O)c1ccc([N+](=O)[O-])cc1	none
COc1cccc(/C=N/N2C(=O)CSC2=S)c1O	none
O=C(Nc1ccc(C(F)(F)F)cc1Cl)c1ccc(Cn2cc(Br)cn2)o1	D2 antag 37.2
O=C(/C=C/c1ccccc1)N(c1ccccn1)C1CCCCC1	D2 ag-1 34
